Molecules are shown by their SMILES. Records with an inconclusive call do not appear. Values without a mark were called inactive. Calls of active or inactive are those of the source. Calls come from the whole dose curve; as a rule, active = well fitted curve in the direction sought with a large enough effect; inconclusive = small, poorly fitted or top-dose-only effect, or another doubt; inactive = no such curve, though single readings can be large; an effect the other way counts as inactive or inconclusive. Non-standard residues stand in square brackets, D forms with d. Residues, ends and D or L forms follow the SMILES beside them.

Usually viability stands for a read-out of living cells in per cent, often relative to untreated cells.

Assay [1] can be described thus: BET inhibitor-based combinations targeting novel dependencies in MECOM-rearranged (r) AML: SET-2 cell line (AID 2202231).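 For viability: plate controls were DMSO treated cells for no effect and wells without cells for full effect.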 Note: nearly all actives have a fitted effect of over 35% in size. Particulars: SET-2 AML cells viability, CellTiter-Glo luminescence, 48 h; viability: hits give low values, concentration not given here. The method, boiled down: (§1)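 Luminescent ATP readout (CellTiter-Glo) after 48 hr drug exposure gives viability. Curves span 11 concentrations and are normalized to DMSO and empty wells. Activity is reported as area under the curve and its Z-transform within each cell line.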
In general terms: Cellular ATP, detected with luciferase, serves as a proxy for viable cell number.

Assay [2] in a line: BET inhibitor-based combinations targeting novel dependencies in MECOM-rearranged (r) AML: OCI-AML3 cell line (AID 2202232).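 For viability (% of control): series mostly up to about 46 µM; plate controls were DMSO vehicle wells for no effect and wells without cells for full effect.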 Note: nearly all actives have a fitted effect of over 35% in size. Particulars: Potency: OCI-AML3 viability. Put shortly:
as §1

Assay [3] can be described thus: BET inhibitor-based combinations targeting novel dependencies in MECOM-rearranged (r) AML: MV-4-11 cell line (AID 2202233).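 For viability, % of control: plate controls were DMSO for no effect and blank wells for full effect.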 Note: nearly all actives have a fitted effect of over 45% in size. The method, boiled down: (§2)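 Luminescent ATP readout (CellTiter-Glo, 15 min at room temperature) after 48 hr drug exposure gave viability. Dose-response curves, normalized to DMSO and empty-well controls, were summarized as area under the curve and its mean-centred Z-score.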

The nature of assay [4]: BET inhibitor-based combinations targeting novel dependencies in MECOM-rearranged (r) AML: UCSD-AML1 cell line (AID 2202235).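 For viability (% of control): series mostly up to about 46 µM; plate controls were DMSO vehicle wells for no effect and blank wells for full effect.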 Note: nearly all actives have a fitted effect of over 40% in size. Put shortly:
as §2

Assay [5] is described as follows: BET inhibitor-based combinations targeting novel dependencies in MECOM-rearranged (r) AML: AML-191 cell line (AID 2202236; note: nearly all actives have a fitted effect of over 35% in size;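 for viability (% of control): plate controls were vehicle wells for no effect and wells without cells for full effect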). Put shortly:
as §1

The nature of assay [6]: BET inhibitor-based combinations targeting novel dependencies in MECOM-rearranged (r) AML: HNT-34 cell line (AID 2202234).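 For viability (% of control): plate controls were vehicle wells for no effect and cell-free wells for full effect.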 Note: nearly all actives have a fitted effect of over 35% in size. The method, boiled down:
as §2

The nature of assay [7]: BET inhibitor-based combinations targeting novel dependencies in MECOM-rearranged (r) AML: AML-194 cell line (AID 2202237; note: nearly all actives have a fitted effect of over 40% in size;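 for viability (% of control): plate controls were vehicle wells for no effect and wells without cells for full effect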). Put shortly: as §1
Potency is the fitted concentration of half-maximal effect.

Consider `NC[C@H]1O[C@H](O[C@H]2[C@H](O)[C@@H](O[C@H]3O[C@H](CO)[C@@H](O)[C@H](N)[C@H]3O)[C@H](N)C[C@@H]2N)[C@H](N)C[C@@H]1O`, for which the viability in assay [1] was 115%. The Potency result in assay [2], in assay [3], in assay [4] and in assay [5] was “inactive” throughout.
For `Cc1cc(O)cc2c1[C@]1(C)CC[C@H]3C(C)(C)CCC[C@]3(C)[C@H]1C2`, the viability in assay [1] was 50.3%. Moreover, the viability (% of control) was 14.4% [at 5.12 µM] in assay [2] and 14.8% [at 5.12 µM] in assay [4]. Besides, in assay [3], the viability, % of control was 0.199% [at 5.12 µM].
For the compound `C=C1C(=O)OC2/C=C(/C)CC/C=C(/C)CCC12` (stereo unspecified), the Potency in assay [1] was 20.9 µM (active); in assay [2] it was 18.6 µM (active); in assay [3], 14.8 µM (active); in assay [4], 26.3 µM (active); in assay [5], 26.3 µM (active).
As for `C=C1C[C@@H]2CC[C@@]34C[C@H]5O[C@H]6[C@@H](O3)[C@H]3O[C@H](CC[C@@H]3O[C@H]6[C@H]5O4)CC(=O)C[C@@H]3[C@@H](OC)[C@@H](C[C@H](O)CN)O[C@H]3C[C@H]3O[C@@H](CC[C@@H]1O2)C[C@@H](C)C3=C`, the Potency in assay [1] is 0.152 µM (active); in assay [2] it was 0.0015 µM (active); in assay [3], 0.0017 µM (active); in assay [4], 0.0011 µM (active); in assay [5] it was 0.0015 µM (active).
For `Cc1cc(/C=c2/sc3nc4ccccc4n3c2=O)c(C)n1-c1ccccc1`, the viability in assay [1] is 105%. Further, the Potency in assay [2] was 14.8 µM (active); in assay [3], 20.9 µM (active); in assay [5] it was 16.6 µM (active). Further, the Potency entry in assay [4] is “inactive”.
For `NC1CCCN(c2c(/C=C3\SC(=O)NC3=O)cccc2-c2ccccc2)C1` (stereo unspecified), the Potency was 5.9 µM (active) in assay [1]; 0.235 µM (active) in assay [2]; 1.18 µM (active) in assay [3]; 0.59 µM (active) in assay [4]; 18.6 µM (active) in assay [5].
On to `C[C@@H](OC[C@@]1(c2ccccc2)CC[C@]2(CCC(=O)N2)CN1)c1cc(C(F)(F)F)cc(C(F)(F)F)c1`, for which the Potency in assay [1] was 20.9 µM (active); in assay [2], 18.6 µM (active); in assay [3], 20.9 µM (active); in assay [6] it was 18.6 µM (active); in assay [5], 18.6 µM (active); in assay [7] it was 26.3 µM (active).
In the case of `Cc1ccc(Nc2ncc3c(n2)N(C)C(=O)N(c2cc(NC(=O)c4cccc(C(F)(F)F)c4)ccc2C)C3)cn1`, the Potency in assay [1] was 0.934 µM (active); in assay [2], 0.263 µM (active); in assay [3], 0.0372 µM (active); in assay [4] it was 0.0934 µM (active); in assay [5] it was 0.0833 µM (active).
In the case of `NC(=O)c1ccc2nc(-c3ccc(C4(N)CCC4)cc3)c(-c3ccccc3)n2n1`, the viability in assay [1] is 98.4%. Further, the Potency was 13.2 µM (active) in assay [2], 4.17 µM (active) in assay [3] and 3.72 µM (active) in assay [4].
Consider `CC(C)C[C@H](NC(=O)[C@H](Cc1ccccc1)NC(=O)OCc1ccccc1)C(=O)C=O`, for which the viability in assay [1] was 114%. For the same compound, the Potency entry in assay [2], in assay [3], in assay [6] and in assay [7] was “inactive” throughout. For the same compound, the Potency in assay [5] was 26.3 µM (active).
`CC(C)NC(=O)C1CCC(n2c(NC(=O)c3ccc(F)cc3)nc3ccc(CN4CCC(C(C)(C)O)CC4)cc32)CC1` (stereo unspecified): the viability in assay [1] is 121%. The Potency was 3.62 µM (active) in assay [2] and 1.82 µM (active) in assay [3]. Also, the Potency result in assay [4] is “inactive”.
On to `NC(CO)(CO)CCc1ccc(Sc2cccc(OCc3ccccc3)c2)cc1Cl`, for which the Potency in assay [1] was 18.6 µM (active); in assay [2], 9.34 µM (active); in assay [3] it was 10.5 µM (active); in assay [6] it was 18.6 µM (active); in assay [5] it was 10.5 µM (active); in assay [7], 9.34 µM (active).
On to `COC(=O)Nc1nc2ccc(C(=O)c3ccccc3)cc2[nH]1`, for which the Potency in assay [1] is 0.833 µM (active); in assay [2], 0.59 µM (active); in assay [3], 0.525 µM (active); in assay [6] it was 0.263 µM (active); in assay [5], 0.263 µM (active); in assay [7] it was 0.332 µM (active).
For `Cc1ccc(F)c(NC(=O)Nc2ccc(-c3cccc4[nH]nc(N)c34)cc2)c1`, the Potency in assay [1] was 14.8 µM (active); in assay [2], 18.6 µM (active); in assay [3] it was 0.0074 µM (active); in assay [4] it was 16.6 µM (active); in assay [5] it was 16.6 µM (active); in assay [7], 16.6 µM (active).
For the compound `Cc1ccc(Sc2ccccc2N2CCNCC2)c(C)c1`, the Potency in assay [1] was 18.6 µM (active); in assay [2], 20.9 µM (active); in assay [3], 20.9 µM (active); in assay [4] it was 16.6 µM (active); in assay [5] it was 18.6 µM (active); in assay [7], 11.8 µM (active).
With `COc1ccc(S(=O)(=O)N2CCc3cccc(-c4ccncc4)c32)cc1`, the Potency in assay [1] was 1.66 µM (active); in assay [2] it was 1.05 µM (active); in assay [3] it was 1.18 µM (active); in assay [4], 1.18 µM (active); in assay [5] it was 1.05 µM (active); in assay [7], 0.934 µM (active).
On to `Nc1cc(COc2c(Cl)cc(C[C@H](N)C(=O)O)cc2Cl)c2oc(-c3ccccc3)nc2c1`, for which the Potency in assay [1] was 11.8 µM (active); in assay [2] it was 13.2 µM (active); in assay [3], 10.5 µM (active); in assay [5], 20.9 µM (active). Moreover, the Potency result in assay [4] and in assay [7] was “inactive” each time.
On to `COc1cc2nccc(Oc3ccc(NC(=O)c4cn(C(C)C)c(=O)n(-c5ccc(F)cc5)c4=O)cc3F)c2cc1OC`, for which the viability in assay [1] is 113%. The Potency result in assay [2], in assay [4] and in assay [7] was “inactive” throughout. For the same compound, the Potency in assay [3] was 0.468 µM (active).
Take `CC(C)C[C@@H]1NC(=O)[C@@H](C(C)C)NC(=O)[C@@H]2CCCN2C(=O)[C@@H](CC(=O)O)NC(=O)[C@@H](Cc2c[nH]c3ccccc23)NC1=O` (cyclo(L[dW][dD]P[dV])): in assay [1], the viability is 110%. For the same compound, the Potency result in assay [2], in assay [3], in assay [4], in assay [5] and in assay [7] was “inactive” throughout.

The values above are taken from PubChem BioAssay (NCATS).
